Our source for the Potency values is PubChem BioAssay (NCATS).

Molecules are shown by their SMILES. Results filed as inconclusive are left out. A call without a number means that no potency is given here. Activity calls are given as the source filed them. Calls follow the shape of the dose curve; as a rule, active = well fitted inhibition curve with a large enough effect; inconclusive = small, poorly fitted or top-dose-only effect; inactive = flat fitted curve, though single readings scatter.
Potency is read from the fitted curve at half-maximal effect.

The subject of the experiment is MCC-13. Briefly: qHTS assay to identify novel small-molecules to repurpose for Merkel cell carcinoma treatment (AID 1296009). Also: nearly all actives have a fitted effect of over 60% in size. To be noted: MCC and control cell lines, CellTiter-Glo viability, 72 h; series mostly up to 46 µM. The gist of the method:
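Dose-response viability screen; 72 hr exposure at 37 degree celsius; CellTiter-Glo added, 10 min room temperature, luminescence read; RLUs scaled between no-cell and DMSO wells.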
Turning to `N#Cc1cc(NC(=O)Nc2nnc(-c3ccncc3)s2)ccc1-c1cn[nH]c1`, the Potency result is “inactive”.

As to `CC(C)NC[C@@H](C(=O)N1CCN(c2ncnc3c2[C@H](C)C[C@H]3O)CC1)c1ccc(Cl)cc1`, the Potency entry is “inactive”.

Turning to `COc1cc(C)c(Sc2cnc(NC(=O)c3ccc(CNC(C)C(C)(C)C)cc3)s2)cc1C(=O)N1CCN(C(C)=O)CC1` (stereo not given), the Potency entry is “inactive”.

Consider `C=C1C[C@@]2(O)O[C@@]3(C[C@H]2C(C)C)[C@H](C)CC[C@H]13`, for which the Potency entry is “inactive”.

Regarding `CCCNC(=O)[C@H]1O[C@H]1C(=O)N[C@H](C(=O)N1CCC[C@@H]1C(=O)OC)C(C)CC` (stereo not given in full), the Potency was 20.9 µM (active).

Consider `CCOC(=O)C=C[C@H](C[C@@H]1CCNC1=O)NC(=O)[C@@H](CC(=O)[C@@H](NC(=O)c1cc(C)on1)C(C)C)Cc1ccc(F)cc1`, for which the Potency result was “inactive”.

For the compound `NC[C@H]1O[C@H](O[C@H]2[C@@H](O)[C@@H](O[C@H]3O[C@H](CO)[C@@H](O)[C@H](N)[C@@H]3O)[C@H](N)C[C@@H]2N)[C@H](N)C[C@H]1O`, the Potency result was “inactive”.

As to `C=CCNc1c(O)cc2c(O)c1C[C@@H](C)C[C@H](OC)[C@@H](O)[C@@H](C)C=C(C)[C@H](OC(N)=O)[C@@H](OC)C=CC=C(C)C(=O)N2`, the Potency is 5.9 µM (active).

For `C[C@]12CC[C@@H]3c4ccc(O)cc4CC[C@H]3[C@H]1CC[C@H]2O`, the Potency entry was “inactive”.

Take `CC(C=CC(=O)NO)=C[C@@H](C)C(=O)c1ccc(N(C)C)cc1`: the Potency was 8.33 µM (active).

In the case of `O=C(C=CC#Cc1cccc(NS(=O)(=O)c2ccccc2)c1)NO`, the Potency was 14.8 µM (active).

For `c1coc(CNc2ncnc3nc[nH]c23)c1`, the Potency result is “inactive”.

Turning to `CCC(C=C[C@@H]1OC(=O)C=C[C@H]1C)=C[C@H](C)CC=CC(C)=C[C@@H](C)C(=O)[C@@H](C)[C@H](O)[C@@H](C)CC(C)=CC(=O)O`, the Potency was 0.0984 µM (active).

With `Cc1cc(O)c2c(c1)C(=O)c1cccc(O)c1C2=O`, the Potency entry was “inactive”.

As for `CS(=O)(=O)N1CCc2c(-c3cnc(N)nc3)nc(N3CCOCC3)nc21`, the Potency entry is “inactive”.

Take `O=C(NCc1ccccc1)[C@H](Cc1ccccc1)NC(=O)[C@@H]1O[C@@H]1C(=O)NCCc1ccc(O)cc1`: the Potency result was “inactive”.

As to `CCOC(=O)C1=C(C)NC(=S)NC1c1cccc(O)c1` (stereo not given), the Potency is 1.48 µM (active).

With `O=C(CCCCCCC(=O)Nc1cccnc1)NO`, the Potency was 26.4 µM (active).

`CCOc1cc2ncc(C#N)c(Nc3ccc(OCc4ccccn4)c(Cl)c3)c2cc1NC(=O)C=CCN(C)C`: the Potency entry is “inactive”.

As for `O=S(=O)(O)CCSSCCS(=O)(=O)O`, the Potency result was “inactive”.

`C=CC(=O)Nc1ccc2ncnc(Nc3ccc(OCc4cccc(F)c4)c(Cl)c3)c2c1`: the Potency is 3.72 µM (active).

Consider `COc1ccc2c(c1OC)C(=O)OC2[C@H]1c2c(cc3c(c2OC)OCO3)CCN1C` (stereo not given in full), for which the Potency was 2.96 µM (active).

Turning to `COc1cccc2c1C(=O)c1c(O)c3c(c(O)c1C2=O)C[C@@](O)(C(=O)CO)C[C@@H]3O[C@H]1C[C@H](N)[C@@H](O)[C@H](C)O1`, the Potency is 5.9 µM (active).

Turning to `CC(C)(C)[N+]([O-])=Cc1ccc(S(=O)(=O)O)cc1S(=O)(=O)O`, the Potency result is “inactive”.

Turning to `C[C@@H](Cc1cc2c(c(C(N)=O)c1)N(CCCO)CC2)NCCOc1ccccc1OCC(F)(F)F`, the Potency result is “inactive”.
